Assay results: PubChem BioAssay (EPA / NIEHS)
Active and inactive are the calls of the source. The calls were made as follows: active = hit-call score of the fitted dose curve at least 0.9, where 1 is the maximum; inactive = score below 0.9.

What follows are compounds tested on Low-density lipoprotein receptor (LDLR), LDLR (gene 3949) (assay: BSK_CASM3C_LDLR: BioMAP Diversity Plus: CASM3C Assay for Low-density lipoprotein receptor (LDLR) Biomarker Activity (AID 2283045;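 also: LDLR protein level on the cell surface quantified by ELISA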)). Conditions: primary human coronary artery smooth muscle cells; actives raise or lower the signal.
In the case of `C=C(C)C(N)=O`, the outcome is reported as “inactive”.
In the case of `c1ccc2c(c1)-c1ccc3ccc4cccc5cc-2c1c3c45`, the outcome is reported as “inactive”.
In the case of `O=C(O)C(F)(F)C(F)(F)C(F)(F)C(F)(F)C(F)(F)C(F)(F)C(F)(F)C(F)F`, the outcome is reported as “inactive”.
In the case of `C[C@]12CC[C@@H]3c4ccc(O)cc4CC[C@H]3[C@@H]1CC[C@@H]2O`, the outcome is reported as “inactive”.
`CCCCCCCCCC(=O)OCC` was tested, and the AC50 was 36.4 µM (active).
`Nc1ccc(N)c([N+](=O)[O-])c1` was tested, and the outcome was “inactive”.
For `CCCCN(CCO)CCO`, the outcome was “inactive”.
For `CC(=O)OC(C)(C)C1CC=C(C)CC1` (configuration not stated), the outcome was “inactive”.
With `CC1=CC(C)C(C=O)C(C)C1` (configuration not stated) (tested in a mixture with another compound) the outcome was “inactive”.
`CCC(=O)OCC=Cc1ccccc1` was tested, and the outcome was “inactive”.
With `CC=CC(=O)C1=C(C)C=CCC1(C)C` the outcome was “inactive”.
With `CC(=O)CCC=C(C)CCC=C(C)C` the outcome was “inactive”.
With `CCCCCCCC1CCCC1=O` (configuration not stated) the AC50 was 30.5 µM (active).
`O=S1(=O)CC(Cl)(Cl)C(Cl)(Cl)C1` was tested, and the AC50 was 0.389 µM (active).
In the case of `CCCCCCCCCCCCS`, the outcome is reported as “inactive”.
In the case of `CC(=O)OCC=C(C)CCC=C(C)CCC=C(C)C`, the outcome is reported as “inactive”.
With `OCC(F)(OC(F)(F)C(F)(OC(F)(F)C(F)(F)C(F)(F)F)C(F)(F)F)C(F)(F)F` (configuration not stated) the outcome was “inactive”.
For `CC1(C)[C@H](C=C(Cl)Cl)[C@H]1C(=O)OCc1cccc(Oc2ccccc2)c1`, the outcome was “inactive”.
For `CCOC(=O)C=Cc1ccccc1`, the outcome was “inactive”.
For `O=C(O)C(F)(F)OC(F)(F)C(F)(F)OC(F)(F)C(F)(F)C(F)(F)C(F)(F)F`, the outcome was “inactive”.
In the case of `CC(C)(C)c1cccc(O)c1`, the outcome is reported as “inactive”.
`CC(C)Cc1ccc(C(C)C(=O)O)cc1` (configuration not stated) was tested, and the outcome was “inactive”.
